# Measured values: the supplement of paper PMC8728848
# Many of the other results were omitted from the sample, so the strongest signals are more common in it than they were.
# Experiments:
# Assay in all cases: glycan array binding signal (z-score within array); higher = stronger binding
# Settings in all cases: glycan notation: IUPAC condensed, linker removed
# [1] = biological target: GlcNAc(b1-3)Gal(b1-4)GlcNAc(b1-3)Gal(b1-4)GlcNAc(b1-3)Gal(b1-4)GlcNAc(b1-3)Gal(b1-4)GlcNAc(b1-2)Man(a1-3)[GlcNAc(b1-3)Gal(b1-4)GlcNAc(b1-3)Gal(b1-4)GlcNAc(b1-3)Gal(b1-4)GlcNAc(b1-3)Gal(b1-4)GlcNAc(b1-2)Man(a1-6)]Man(b1-4)GlcNAc(b1-4)[Fuc(a1-6)]GlcNAc
# Procedure, shortened: (§1)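 Arrays were curated from the Consortium for Functional Glycomics database, 3228 in total, and kept only where the protein sequence was available. Binding is expressed as a within-array Z-score. This score was averaged across arrays of the same protein sequence at different concentrations or buffers and across linkers, and negative values can be read as non-binding.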
# [2] = biological target: GlcNAc(b1-3)Gal(b1-4)GlcNAc(b1-3)Gal(b1-4)GlcNAc(b1-3)Gal(b1-4)GlcNAc(b1-3)Gal(b1-4)GlcNAc(b1-2)[GlcNAc(b1-3)Gal(b1-4)GlcNAc(b1-3)Gal(b1-4)GlcNAc(b1-3)Gal(b1-4)GlcNAc(b1-3)Gal(b1-4)GlcNAc(b1-6)]Man(a1-6)[GlcNAc(b1-3)Gal(b1-4)GlcNAc(b1-3)Gal(b1-4)GlcNAc(b1-3)Gal(b1-4)GlcNAc(b1-3)Gal(b1-4)GlcNAc(b1-2)Man(a1-3)]Man(b1-4)GlcNAc(b1-4)[Fuc(a1-6)]GlcNAc
# Procedure, shortened: as §1
# [3] = biological target: Kdn(a2-3)Gal(b1-4)GlcNAc
# Procedure, shortened: as §1
# [4] = biological target: Neu5Ac(a2-3)Gal
# Procedure, shortened: as §1
# [5] = biological target: Neu5Ac(a2-3)Gal(b1-3)GlcNAc(b1-2)Man
# Procedure, shortened: as §1
# [6] = biological target: Neu5Ac(a2-3)Gal(b1-3)[Fuc(a1-4)]GlcNAc(b1-3)Gal(b1-4)[Fuc(a1-3)]GlcNAc
# Procedure, shortened: as §1
# [7] = biological target: Neu5Ac(a2-3)Gal(b1-3)[Neu5Ac(a2-6)]GalNAc
# Procedure, shortened: as §1
# [8] = biological target: Neu5Ac(a2-3)Gal(b1-4)GlcNAc(b1-3)Gal(b1-4)GlcNAc(b1-3)Gal(b1-4)GlcNAc(b1-2)Man(a1-3)[Neu5Ac(a2-3)Gal(b1-4)GlcNAc(b1-3)Gal(b1-4)GlcNAc(b1-3)Gal(b1-4)GlcNAc(b1-2)Man(a1-6)]GalNAc
# Procedure, shortened: as §1
# [9] = biological target: Neu5Ac(a2-3)Gal(b1-4)GlcNAc(b1-3)Gal(b1-4)[Fuc(a1-3)]GlcNAc
# Procedure, shortened: as §1
# [10] = biological target: Neu5Ac(a2-3)Gal(b1-4)GlcNAc(b1-6)[Neu5Ac(a2-3)Gal(b1-3)]GalNAc
# Procedure, shortened: as §1
# [11] = biological target: Neu5Ac(a2-3)Gal(b1-4)[Fuc(a1-3)]GlcNAc(b1-3)GalNAc
# Procedure, shortened: as §1
# [12] = biological target: Neu5Ac(a2-3)Gal(b1-4)[Fuc(a1-3)]GlcNAc(b1-6)[Gal(b1-3)]GalNAc
# Procedure, shortened: as §1
# [13] = biological target: Neu5Ac(a2-3)[GalNAc(b1-4)]Gal(b1-4)Glc
# Procedure, shortened: as §1
# [14] = biological target: Neu5Ac(a2-6)Gal(b1-4)GlcNAc(b1-2)Man(a1-3)[Neu5Ac(a2-6)Gal(b1-4)GlcNAc(b1-2)Man(a1-6)]Man(b1-4)GlcNAc(b1-4)[Fuc(a1-6)]GlcNAc
# Procedure, shortened: as §1
# [15] = biological target: Neu5Ac(a2-6)Gal(b1-4)GlcNAc(b1-3)Gal(b1-4)GlcNAc(b1-3)Gal(b1-4)GlcNAc(b1-2)Man(a1-3)[Neu5Ac(a2-6)Gal(b1-4)GlcNAc(b1-3)Gal(b1-4)GlcNAc(b1-3)Gal(b1-4)GlcNAc(b1-2)Man(a1-6)]GalNAc
# Procedure, shortened: as §1
# [16] = biological target: Neu5Ac(a2-6)Gal(b1-4)GlcNAc(b1-3)Gal(b1-4)GlcNAc(b1-3)[Neu5Ac(a2-6)Gal(b1-4)GlcNAc(b1-3)Gal(b1-4)GlcNAc(b1-6)]GalNAc
# Procedure, shortened: as §1
# [17] = biological target: Neu5Ac(a2-8)Neu5Gc(a2-3)Gal(b1-4)GlcNAc
# Procedure, shortened: as §1
# [18] = biological target: Neu5Gc(a2-3)Gal(b1-4)[Fuc(a1-3)]GlcNAc
# Procedure, shortened: as §1
binder,measurement,setting,value
PX9961T-pdi-555-33-555 (Parabacteroides distasonis) (protein) FDEETAFQSPTLVYVNTVASLYNNMFKIMGNDRHVYDLNTFSSDEAMLPCRIGDWEDGGLWQNIFLHRWGTMNDLTKNSWDFLYEQIGKCNQSVDKLQAFAEEQPDVEYFKVYLEEVRAVRAFFYYELLDLFARVPLVTSSTTPMSEVKQSERSVVFNFVRSELEEALPYLSDNRSNQKGEYYGRITKPVAYMILAKLALNAEVYADDNWTDGNRPAGKNIKFTVDGKEMNAWEATIAYVDKLEALGYKLQGNFSENFAVANETSVENIFTVPMDPVAYPDAKDYNLVRTRHYDHATAYGQSGWNGSCATVKAMNVFKFGTADEDPRCKLTYFTGEVTGPDGKTIYTEWDGQKVPLKYEPNAPKVYMDASDGLLVKTAGARMAKYEFDQNAQDGGNLHGNDCVIFRFADALLMKAEAKIRLGQNGDDEVNQVRNRVGAKPLQNVTLDTLLDERMLELAWEGVRRQDLIRFGKFTEATVDRYVGVKHFASSLDYQEDKTGYTTVFSIYADILSLNPNLTQNPGY,glycan array binding signal (z-score),[1],0.229
same,glycan array binding signal (z-score),[2],-0.523
same,glycan array binding signal (z-score),[3],-0.683
same,glycan array binding signal (z-score),[4],-0.213
same,glycan array binding signal (z-score),[5],-0.451
same,glycan array binding signal (z-score),[6],-0.031
same,glycan array binding signal (z-score),[7],-0.194
same,glycan array binding signal (z-score),[8],1.63
same,glycan array binding signal (z-score),[9],-0.528
same,glycan array binding signal (z-score),[10],1.08
same,glycan array binding signal (z-score),[11],1.68
same,glycan array binding signal (z-score),[12],-0.177
same,glycan array binding signal (z-score),[13],1.56
same,glycan array binding signal (z-score),[14],-0.612
same,glycan array binding signal (z-score),[15],0.737
same,glycan array binding signal (z-score),[16],1.82
same,glycan array binding signal (z-score),[17],20.7
same,glycan array binding signal (z-score),[18],0.358
